# Experimental data from PubChem BioAssay.
# Where “and” joins values, the source holds several entries; their conditions need not be identical. Equal entries are not always repeated. Results filed as inconclusive are left out. Calls of active or inactive are those of the source.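 How the source made its calls, unless noted: active means normalized viability below 100% at a tested concentration; inactive means the rest.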
# Tests used:
# [1] = drug combination growth inhibition, ovarian cancer – cell-based, oncology-focused library, rucaparib conditional, profiling panel (AID 1508598); details: patient-derived ovarian cancer cells, CellTiter-Glo viability, 144 h, stronger effect = lower value
# [2] = viability loss in pontine glioma line – cell-based, SU-DIPG-XVII, MIPE5.0, CellTiter-Glo, qHTS, dose response (AID 1347060; cut-off not given, nearly all actives have AC50 up to about 26 µM;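 further: cells exposed to compound for 48 hours before viability readout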); details: CellTiter-Glo ATP luminescence
# [3] = viability loss in pontine glioma line – cell-based, SU-DIPG-XIII, MIPE4.0, CellTiter-Glo, qHTS, dose response (AID 1347061; cut-off not given, nearly all actives have AC50 up to about 37 µM;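 further: cells exposed to compound for 48 hours before readout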); details: CellTiter-Glo ATP luminescence
# [4] = viability loss in pontine glioma line – cell-based, JHH-DIPG-1, MIPE4.0, CellTiter-Glo, qHTS, dose response (AID 1347062; cut-off not given, nearly all actives have AC50 up to about 27 µM;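 further: cells exposed to compound for two days before readout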); details: JHH-DIPG-1 viability, CellTiter-Glo ATP luminescence
# [5] = viability loss in pontine glioma line – cell-based, SU-DIPG-IV, MIPE4.0, CellTiter-Glo, qHTS, dose response (AID 1347063; cut-off not given, nearly all actives have AC50 up to about 30 µM;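 further: compound exposure lasted 48 hours before the viability readout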); details: CellTiter-Glo ATP luminescence
# [6] = viability loss in pontine glioma line – cell-based, SU-DIPG-XIII, MIPE5.0, CellTiter-Glo, qHTS, dose response (AID 1347064; cut-off not given, nearly all actives have AC50 up to about 23 µM;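 further: cells exposed to compound for 48 hours before the viability read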); details: CellTiter-Glo ATP luminescence
# [7] = viability loss in pontine glioma line – cell-based, SU-DIPG-XXV, MIPE5.0, CellTiter-Glo, qHTS, dose response (AID 1347065; cut-off not given, nearly all actives have AC50 up to about 26 µM;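 further: cells exposed to compound for 48 hours before ATP readout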); details: CellTiter-Glo ATP luminescence
# [8] = JHH-DIPG-1 glioma cell viability, MIPE5.0 library, CellTiter-Glo luminescence, qHTS (AID 1347067; cut-off not given, nearly all actives have AC50 up to about 26 µM;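 further: cells exposed to compound for 48 hours before readout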); details: JHH-DIPG-1 glioma viability, CellTiter-Glo ATP luminescence
# [9] = viability loss with induced miR-34 in A549 – imaging, A549 dox-inducible miR-34, nuclei and caspase counts, primary screen (AID 1347080;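 active means compounds whose cell count with miR-34 switched on is under 0.7 times the count with it off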); details: A549 miR-34 inducible, Hoechst nuclei count, 48 h
# [10] = MELAS cybrid and Rieske KO viability enhancers – cell-based, MELAS cybrids, Rieske KO mouse fibroblasts, CellTiter-Glo, primary screen (AID 1508586;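 active means mean z-score across replicates of 1.96 or higher in either the MELAS or the Rieske mutant cell line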;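 further: z relative to plate mean and SD of compound and empty wells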); details: low glucose
# [11] = growth inhibition, single agent or in combination, cell-based, chromothripsis tumors, cisplatin or BGB combos (AID 1671449; in the data active means inhibition above about 80%;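 further: cells exposed for 96 hours; 0% = vehicle DMSO and 100% = killing by high DMSO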); details: LFS_MB_P medulloblastoma cells
# [12] = growth inhibition, single agent and combos, cell-based, chromothripsis tumors, cisplatin or BGB combos (AID 1671450; in the data active means inhibition above about 80%;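 further: cells exposed to compound for four days; 0% = vehicle DMSO and 100% = cell killing by high DMSO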); details: HDN33 neuroblastoma cells, stronger effect = higher value
# [13] = growth inhibition, single agents and combos, ICB984, cell-based, cisplatin or BGB combos, synergistic combos for chromothripsis tumors (AID 1671451; call rule not given here;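 further: cells exposed for 96 hours before readout; 0% = vehicle DMSO and 100% = killing by high DMSO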); details: ICB984 medulloblastoma cells, drug combinations, stronger effect = higher value
# [14] = growth inhibition, single agents and combos, HTB85, cell-based, BGB or cisplatin IC20 combos, synergistic combos for chromothripsis tumors (AID 1671453; in the data active means inhibition above about 80%;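 further: cells exposed for 96 hours before readout; 0% = vehicle DMSO and 100% = high DMSO killing control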); details: HTB85 osteosarcoma cells, drug combinations, stronger effect = higher value
# [15] = growth inhibition, MDA-MB-436, cell-based, BGB or cisplatin combos, synergistic combos for chromothripsis tumors (AID 1671458; call rule not given here;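 further: cells exposed for 96 hours; 0% = vehicle DMSO and 100% = killing by high DMSO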); details: MDA-MB-436 breast carcinoma growth inhibition, drug combinations, stronger effect = higher value
# [16] = BT084 cell growth, single and combined drugs, ICGC_MB145, cisplatin and BGB IC40 combos (AID 1671461; in the data active means inhibition above about 80%;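 further: cells exposed to drugs for 96 hours; 0% = vehicle DMSO and 100% = high DMSO full killing control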); details: BT084 medulloblastoma cells, drug combinations, stronger effect = higher value
# [17] = RCMB18 cell growth, single agent and combined, cisplatin and BGB IC40 combos (AID 1671462; in the data active means inhibition above about 80%;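 further: cells exposed to compound for four days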); details: RCMB18 medulloblastoma cells, stronger effect = higher value
smiles,measurement,setting,value
CNC(=O)c1ccc(C)c(-n2c(C)cc(OCc3ccc(F)cc3F)c(Br)c2=O)c1,viability,"[1]; at 0.0195 µM, OCI-P5x cells, without rucaparib",107% (inactive)
same,viability,"[1]; at 0.0781 µM, OCI-C5x cells, with rucaparib 10 µM, 100% = cells with rucaparib alone",101% (inactive)
same,viability,"[1]; at 0.0781 µM, OCI-C5x cells, without rucaparib",106% (inactive)
same,viability,"[1]; at 0.0781 µM, OCI-P5x cells, with rucaparib 20 µM, 100% = cells with rucaparib alone",108% (inactive)
same,viability,"[1]; at 0.0781 µM, OCI-P5x cells, without rucaparib",108% (inactive)
same,viability,"[1]; at 0.313 µM, OCI-C5x cells, with rucaparib 10 µM, 100% = cells with rucaparib alone",90.4% (active)
same,viability,"[1]; at 0.313 µM, OCI-C5x cells, without rucaparib",119% (inactive)
same,viability,"[1]; at 0.313 µM, OCI-P5x cells, with rucaparib 20 µM, 100% = cells with rucaparib alone",112% (inactive)
same,viability,"[1]; at 0.313 µM, OCI-P5x cells, without rucaparib",112% (inactive)
same,viability,"[1]; at 1.25 µM, OCI-C5x cells, with rucaparib 10 µM, 100% = cells with rucaparib alone",91.7% (active)
same,viability,"[1]; at 1.25 µM, OCI-C5x cells, without rucaparib",112% (inactive)
same,viability,"[1]; at 1.25 µM, OCI-P5x cells, with rucaparib 20 µM, 100% = cells with rucaparib alone",110% (inactive)
same,viability,"[1]; at 1.25 µM, OCI-P5x cells, without rucaparib",108% (inactive)
same,viability,"[1]; at 5 µM, OCI-C5x cells, with rucaparib 10 µM, 100% = cells with rucaparib alone",123% (inactive)
same,viability,"[1]; at 5 µM, OCI-C5x cells, without rucaparib",129% (inactive)
same,viability,"[1]; at 5 µM, OCI-P5x cells, with rucaparib 20 µM, 100% = cells with rucaparib alone",110% (inactive)
same,viability,"[1]; at 5 µM, OCI-P5x cells, without rucaparib",105% (inactive)
O=C(CCCCCCNC(=O)c1cnc(N(c2ccccc2)c2ccccc2)nc1)NO,AC50,[2],7.42 µM (active)
same,AC50,[3],23.5 µM (active)
same,AC50,[4],7.43 µM (active)
same,AC50,[5],5.9 µM (active)
same,AC50,[6],4.17 µM (active)
same,AC50,[7],7.42 µM (active)
same,AC50,[8],8.33 µM (active)
same,fold change,"[9]; stronger effect = lower value, cell number ratio, induced over uninduced",0.909 (inactive)
same,fold change,[9]; measured here: relative caspase fold change +Dox/-Dox,0.469
same,cell count,"[9]; measured here: total cells with miR-34 induction, stronger effect = lower value",4500
same,cell count,[9]; measured here: total cells without miR-34 induction,4950
same,z-score,"[10]; MELAS cybrid survival, CellTiter-Glo 48 h, stronger effect = higher value",-0.658 (inactive)
same,z-score,"[10]; Rieske KO mouse fibroblast survival, CellTiter-Glo 72 h",0.218
same,inhibition,"[11]; at 0.5 µM, stronger effect = higher value",-14.5% (inactive) and -5.58% (inactive)
same,inhibition,"[11]; measured here: combination with BGB IC20, at 0.005 µM",-18.6% and -24.1%
same,inhibition,"[11]; measured here: combination with BGB IC40, at 0.005 µM",-32.2% and -65.4%
same,inhibition,"[11]; measured here: combination with BGB IC40, at 0.05 µM",-41.9% and -39.4%
same,inhibition,"[11]; measured here: combination with cisplatin, at 0.5 µM, stronger effect = higher value",-7.65% and 15.8%
same,inhibition,"[11]; measured here: combination with cisplatin, at 5 µM, stronger effect = higher value",98.3% and 80%
same,inhibition,"[12]; BGB combo, at 5 µM",42.2% and -4.91%
same,inhibition,[12]; at 0.5 µM,-11.3% (inactive) and -31.5% (inactive)
same,inhibition,"[12]; cisplatin combo, at 5 µM",48.9% and 1.35%
same,inhibition,"[12]; measured here: with BGB IC20 combination, at 0.5 µM",-15.6% and -44.2%
same,inhibition,"[12]; measured here: with cisplatin IC20 combination, at 0.5 µM",-0.181% and -16.9%
same,inhibition,"[12]; single agent, at 5 µM",58.6% and 19.5%
same,inhibition,"[13]; BGB IC20 combo, at 0.005 µM",-1.95% and -4.3%
same,inhibition,"[13]; BGB IC40 combo, at 0.005 µM",-29.2% and -32%
same,inhibition,"[13]; BGB IC40 combo, at 0.05 µM",25.2% and 28%
same,inhibition,[13]; at 0.5 µM,-12.7% (inactive) and -20.3% (inactive)
same,inhibition,"[13]; cisplatin combo, at 0.05 µM",22.5% and 24.5%
same,inhibition,"[13]; cisplatin combo, at 0.5 µM",-4.11% and -25.4%
same,inhibition,"[13]; cisplatin combo, at 5 µM",-33% and -20%
same,inhibition,"[13]; measured here: 5 uM single agent, at 5 µM",-20.1% and -35.8%
same,inhibition,[14]; at 0.5 µM,-4.93% (inactive) and -17.7% (inactive)
same,inhibition,"[14]; measured here: with BGB IC20, at 0.5 µM",-15.5% and -21.9%
same,inhibition,"[14]; measured here: with BGB IC20, at 5 µM",46.8% and 4.12%
same,inhibition,"[14]; measured here: with cisplatin IC20, at 0.5 µM",14.2% and -10.7%
same,inhibition,"[14]; measured here: with cisplatin IC20, at 5 µM",38.8% and 48.3%
same,inhibition,"[14]; single agent, at 5 µM",42.9% and 23.4%
same,inhibition,[15]; at 0.5 µM,-21.3% (inactive) and -18.7% (inactive)
same,inhibition,"[15]; measured here: BGB combination, at 0.5 µM",-26.1% and -14.4%
same,inhibition,"[15]; measured here: BGB combination, at 5 µM",12.3% and 1.72%
same,inhibition,"[15]; measured here: cisplatin combination, at 0.5 µM",-29.8% and -32%
same,inhibition,"[15]; measured here: cisplatin combination, at 5 µM",9.34% and 4.42%
same,inhibition,[16]; at 0.5 µM,0.96% (inactive) and 10.8% (inactive)
same,inhibition,"[16]; cisplatin combination, at 0.5 µM",-4.86% and 4.91%
same,inhibition,"[16]; cisplatin combination, at 5 µM",90.9% and 41.3%
same,inhibition,"[16]; measured here: BGB IC40 combination 0.05 uM, at 0.05 µM",-52.6% and -17.2%
same,inhibition,"[16]; single agent, at 5 µM",58% and 51.4%
same,inhibition,[17]; at 0.5 µM,-4.02% (inactive) and 5.89% (inactive)
same,inhibition,"[17]; cisplatin combo, at 5 µM",58% and 24.2%
same,inhibition,"[17]; measured here: BGB IC40 combination, at 0.05 µM",-5.21% and -9.76%
same,inhibition,"[17]; measured here: combination with cisplatin, at 0.5 µM",7.09% and 6.01%
same,inhibition,"[17]; single agent, at 5 µM",36.2% and 26.2%
